Source: PubChem (National Center for Advancing Translational Sciences (NCATS))
HT1080NT lethal – kills 2HG-producing HT-1080-NT fibrosarcoma cells. HT-1080-NT fibrosarcoma viability, CellTiter-Glo ATP luminescence, 48 h. Potency, µM (highest dose often 46.1 µM), for inactives: top-dose activity, negative = less viability, hits mostly cytotoxic. 360,000 compounds, 1.6% hits;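 also: NT is the 2HG producing partner of a matched IDH1 knockdown line; potency is read from the fitted curve at half-maximal effect; 0% = DMSO-treated cells and -100% = media-only wells without cells; nearly all actives have a fitted effect of over 55% in size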
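A 48-hour cytotoxicity screen used HT-1080-NT cells plated 2 hours before compound delivery. ATP-based CellTiter-Glo luminescence measured viability, normalized to DMSO and no-cell controls.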
HT1080 IDH1KD tx – kills HT-1080 cells with IDH1 knockdown | Potency, µM (titrated, usually from 46.1 µM), without a hit: at the top dose activity, negative = toxicity, most hits filed as cytotoxic | 360,000 compounds, 2% hits | HT-1080 IDH1 knockdown viability, ATP luminescence, 48 h | AID 686971;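 also: potency is read from the fitted curve at half-maximal effect; 0% = DMSO wells and -100% = cell-free medium wells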
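Knockdown cells (IDH1KD HT-1080) received compounds 2 h after plating at 750 cells/well and were kept 48 h at 37 °C in 5% FBS RPMI. A CellTiter-Glo luminescence read gave % activity for curve fitting.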
TDP1 cell noCPT – qHTS for Inhibitors of human tyrosyl-DNA phosphodiesterase 1 (TDP1): qHTS in cells in absence of CPT; DT40 Tdp1-/- hTDP1 cells, no CPT, ATP luminescence, 48 h; Potency, µM (top dose mostly 46.2 µM), without a hit: at the highest dose activity change, negative = growth inhibition, actives largely listed as inhibitors; 420,000 compounds, 15% hits; also: potency is read from the fitted curve at half-maximal effect; nearly all actives have a fitted effect of over 55% in size
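Stably hTDP1-transfected Tdp1-null chicken DT40 cells were treated with library compounds minus camptothecin and grown for at least 48 hr at 37 °C, after which cellular ATP was quantified by luminescence.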
TDP1 cell CPT – DT40-hTDP1 cell growth loss with CPT; Potency, µM (titrated, usually from 46.2 µM), without a hit: at the top dose activity change, negative = growth inhibition, most hits filed as inhibitors; 420,000 compounds, 12% hits; chicken DT40 Tdp1-/-;hTDP1 cells + 20 nM CPT, ATP luminescence, 48 h; also: potency is read from the fitted curve at half-maximal effect; nearly all actives have a fitted effect of over 55% in size
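Cell growth measured by CellTiter-Glo luminescence after a minimum 48 h, 37 C compound exposure with 20 nM CPT in Tdp1-knockout DT40 cells stably expressing hTDP1, seeded 400/well; qHTS titration format.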
IL1B secr inh – blocks inflammasome-driven IL-1 beta release; THP-1 LPS/ATP IL-1B secretion, AlphaLISA, 16 h; hits give low values; activity change, % at 57.5 µM; 360,000 compounds, 4.7% hits; AID 743279; in the data active = activity change below about -50%; inconclusive = mostly about -30% to -49%
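THP-1 cells pretreated 1 hr with compounds (up to 57.5 uM final), then stimulated with LPS (250 ng/mL final) plus ATP (1.25 mM final); secreted IL-1B measured by AlphaLISA after 16 hr, decreased signal indicating inhibition.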
* = called active by the depositor; ? = inconclusive; . = not tested or not shown; [ ] = another dose, or the depositor's remark. In the library only some 19% were active in any assay of this set; here they are far more common. Unless noted, calls follow the shape of the dose curve; as a rule, active = well fitted curve in the direction sought with a large enough effect; inconclusive = small, poorly fitted or top-dose-only effect, or another doubt; inactive = no such curve, though single readings can be large; an effect the other way counts as inactive or inconclusive. Unless noted, % is scaled to controls: 0 for no effect and ±100 for the full control effect.

SMILES	HT1080NT lethal	HT1080 IDH1KD tx	TDP1 cell noCPT	TDP1 cell CPT	IL1B secr inh
Fc1ccc(-[n+]2nc(Nc3ccccc3)sc2-c2c3ccccc3cc3ccccc23)cc1	21µM*	23µM*	3.7µM*	5.8µM*	-89*
COCC(C)n1c(C)cc(C(=O)CSc2nnc(Nc3ccccc3F)s2)c1C (stereo unspecified)	-3%	-26%	?	23µM*	-16
COc1ccc(N(C(=O)c2ccco2)C(C(=O)NC2CCCC2)c2ccccc2)cc1 (stereo unspecified)	-1%	0%	?	?	-8
N#Cc1cc2nc(O)c(O)nc2cc1[N+](=O)[O-]	-1%	-1%	3%	2%	3
CCN(CC)C(=O)CSc1nc2cc3c(cc2c(=O)n1Cc1ccc(OC)cc1)OCO3	?	-17%	18µM*	23µM*	11
O=Cc1cc(Cl)ccc1OCCN1CCC(Cc2ccccc2)CC1	21µM*	?	16µM*	?	-93*
COc1ccc(NS(=O)(=O)c2cccc(NC(=O)NCCCl)c2)cc1	0%	1%	-29%	-27%	17
CC(=O)c1ccc(N2CCN(C(=O)c3ccc(Br)cc3)CC2)c(F)c1	-7%	-3%	13µM*	9.2µM*	-3
Cc1ccc(-n2c(SCC(=O)NCc3ccccc3)nc3n[nH]c(C)c3c2=N)cc1Cl	.	.	2.3µM*	4.1µM*	.
CC(C)(C)Nc1nc2nonc2nc1NC(C)(C)C	?	?	?	16µM*	-68*
CCOC(=O)c1cnc2c(Cl)c(Cl)ccc2c1Nc1ccc(N(C)C)cc1	.	.	?	-17%	.
O=C(CCc1c[nH]c2ccccc12)NCCc1ccc(O)cc1	0%	6%	17%	-27%	20
O=C1CCN(Cc2ccccc2)C=C1c1ccc(Cl)cc1	-3%	-4%	?	23µM*	-6
CSc1nc(=O)[nH]c2nc[nH]c12	.	.	-2%	-2%	.
COc1ccc(CC(=O)Nc2nnc(CC(C)C)s2)cc1S(=O)(=O)N1CCOCC1	-11%	-14%	-19%	-22%	7
O=[N+]([O-])c1cc(Cl)ccc1N1CCCCC1	-6%	-10%	-13%	1%	?
COc1ccc(-n2nc(C(=O)N3CCCC(C)C3)c3c4ccccc4n(C)c3c2=O)cc1 (stereo unspecified)	.	.	?	26µM*	.
COc1ccc(COCC(O)CN2CCN(S(=O)(=O)c3c(F)cccc3F)CC2)cc1OC (stereo unspecified)	5%	0%	?	?	-5
COc1ccc(C)cc1NC(=O)CSc1nc(=O)n(Cc2cccnc2)c2c1CCC2	.	.	18µM*	?	.
COc1ccc(-n2ncc3c(NCCN4CCOCC4)ncnc32)cc1	9%	9%	-3%	-6%	7
COc1ccc(Cl)cc1C(=O)Nn1c(-c2cccs2)nc2ccccc2c1=O	-7%	-19%	?	10µM*	?
COc1cc(C(C)=O)ccc1OCCCN1CCC(Cc2ccccc2)CC1	?	?	?	?	-55*
COc1ccccc1NC(=O)c1c(Nc2ccccc2F)sc(C(=O)Nc2cccc(Cl)c2)c1N	15µM*	?	26µM*	?	?
CC1(C(=O)NCc2ccc3c(c2)OCO3)CCN1C(=O)Cc1ccc(Cl)cc1Cl (stereo unspecified)	-13%	-15%	?	-27%	-20
COc1c(CO)cc(CO)cc(CO)c1=O	.	.	-11%[9.04 µM]	4%[9.04 µM]	.
N=c1sccn1CC(=O)Nc1cccc(S(=O)(=O)N2CCCCCC2)c1	0%	-18%	21µM*	?	-2
